In PubChem BioAssay AID652104 (National Center for Advancing Translational Sciences (NCATS), 2013):
In all, about 410,000 compounds went through this assay and about 7,200 (1.8%) were called active. Not shown: some 7% with an inconclusive outcome. The entries come from a sample that favours actives as a whole. Where a call stands in place of a potency, no number is given. A number with no mark means an inactive call. The call rests on the fitted dose curve; in most records, active means well fitted activation curve with a large enough effect; inconclusive means small, poorly fitted or top-dose-only effect, or another doubt; inactive means no such curve, though single readings can be large or run the other way.

assay: qHTS of TDP-43 Inhibitors; details: TDP-43 expressing yeast growth rescue, BacTiter-Glo, 24 h; series mostly up to 46.1 µM; further: nearly all actives have a fitted effect of over 50% in size
Procedure, shortened: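 Cell-based yeast growth screen: TDP-43 expression induced in galactose, inoculum OD600=0.02 after raffinose pregrowth to mid-log. Read-out BacTiter-Glo luminescence at 24 hr, 30 deg C; inhibition of toxicity seen as signal increase.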
Potency means the concentration at half of the fitted maximal effect.

SMILES	Potency	growth rescue (activation)
Cc1nc(SCC(=O)Nc2ccc(C(=O)O)cc2)n[nH]1	inactive	–
CCOc1ccc(NC(=O)CSc2c3c(nc4ccccc24)CCCC3)cc1	inactive	–
COc1ccccc1-c1cc(C(F)(F)F)nc(S(=O)(=O)CCCC(=O)Nc2ccc(F)cc2F)n1	14.1 µM (active)	–
Cc1cccc(NC(=O)c2ccc(F)c(S(=O)(=O)N(C)C3CCCCC3)c2)c1	inactive	–
O=C(CSc1nccn1C1CCCC1)Nc1cc(C(F)(F)F)ccc1Cl	inactive	–
Cc1cccc(Cn2c(CN3CCC(C(=O)NCc4ccccc4Cl)CC3)cc3ccccc32)c1	inactive	–
COc1ccc(-c2cc(-c3ccc(F)cc3)nc3c2COc2ccccc2-3)cc1	inactive	–
CC(Nc1ccc([N+](=O)[O-])cc1[N+](=O)[O-])c1ccccc1 (stereo not drawn)	12.6 µM (active)	–
Cc1nn(CC(=O)N2CCN(c3cccc(C(F)(F)F)c3)CC2)c(=O)c2cc3sccc3n12	inactive	–
COc1ccc(CCNC(=O)c2nn(C)c3c2CSc2ccccc2-3)cc1OC	11.2 µM (active)	–
CSc1oc(-c2cccs2)nc1S(=O)(=O)c1ccc(Br)cc1	inactive	–
Cc1ccc(CSc2nc3cccnc3n2Cc2ccc(C(=O)NC3CC3)cc2)cc1	inactive	–
Cc1cccc(Oc2c([N+](=O)[O-])c(=O)n(C)c3ccccc23)c1	11.2 µM (active)	–
CC(C)Cc1ccc(-c2cc3nc(NCc4cccc(Cl)c4)ccn3n2)cc1	inactive	–
Cc1ccc(C)c(NC(=O)Cn2ccn(-c3ccc(F)cc3)c(=O)c2=O)c1	inactive	–
O=C(Nc1nc2c(s1)CCCC2)c1ccccc1F	inactive	–
CC1CN(C(=O)N2CCC(C(=O)NCc3cccs3)CC2)c2ccccc2O1 (stereo not drawn)	inactive	–
COc1ccc(CCNS(=O)(=O)c2cccc([N+](=O)[O-])c2)cc1	–	-3.92% [at 1.82 µM]
CC1CN(C(=O)c2cc(COc3c(F)cccc3F)on2)CCN1C (stereo not drawn)	inactive	–
CCS(=O)(=O)N1CCN(C(=O)c2cccs2)CC1	inactive	–
CC1=C[C@H]2Cc3cc(C)cc(C)c3S(=O)(=O)[C@@H]2C=C1	15.8 µM (active)	–
CCOC(=O)c1ccccc1NC(=O)c1sc2nc(-c3ccc(F)cc3)cn2c1C	inactive	–
Cc1cccc2c(=O)cc(CSc3ccccc3NC(=O)C(C)C)[nH]c12	inactive	–
COc1ccc(Cn2ccnc2SCC(=O)NCc2ccco2)cc1	inactive	–
Cn1c(=O)c([N+](=O)[O-])c(Oc2ccccc2)c2ccccc21	inactive	–

SMILES	Potency	growth rescue (activation)
Cc1csc(NC(=O)CSc2nnc(-c3cccnc3)o2)n1	inactive	–
Cc1ccc(Cn2c(=O)n(-c3ccc(C)cc3)c(=O)c3c2c2cc(C)ccc2n3C)cc1	inactive	–
CN1C(=O)c2[nH]nc(-c3ccc(F)cc3)c2C1c1ccccn1 (stereo not drawn)	inactive	–
CCOc1ccc(OCC)c(NC(=O)c2c(C)nn(-c3ccccc3)c2-n2cccc2)c1	inactive	–
O=C(COC(=O)c1ccccc1Br)Nc1nnc(-c2ccccc2)o1	22.4 µM (active)	–
Cc1c(CCNC(=O)c2ccc(C(F)(F)F)cc2)sc2nc(-c3ccc(F)cc3)nn12	inactive	–
CC1(C(=O)NS(=O)(=O)c2ccccc2)CCN1C(=O)c1ccccc1 (stereo not drawn)	inactive	–
CC(=O)c1cccc(NC(=O)c2nc(-c3ccccc3)n(-c3cccc(C)c3)n2)c1	22.4 µM (active)	–
O=C(Nc1ccc2nc(SCCOc3ccccc3)sc2c1)c1ccco1	inactive	–
Cc1ccc2nc(N3CCN(c4cccc(Cl)c4)CC3)c3nnnn3c2c1	inactive	–
N#CCSc1nn(-c2ccc(F)cc2)c(=S)s1	15.8 µM (active)	–
Cc1nc(-c2ccc(F)cc2)c(CC(=O)N2CCN(S(=O)(=O)c3ccc(F)cc3)CC2)s1	inactive	–
Nc1c(-c2cccc(Cl)c2)cnn1-c1cccc([N+](=O)[O-])c1	10 µM (active)	–
CCc1cccc(C)c1Nc1c(-c2ccc(N(C)C)cc2)nc2ncccn12	inactive	–
CCNC(=O)c1cnn(-c2ccccc2)c1-c1ccccc1	inactive	–
O=C(CCOc1ccccc1)N(Cc1cccnc1)c1nc2ccc(Cl)cc2s1	inactive	–
CCn1c2c(c(=O)n3ncc(C(=O)N4CCN(c5ccccc5)CC4)c13)CN(Cc1ccc(OC)cc1)CC2	inactive	–
COc1cccc(CNC(=O)c2ccc3c(c2)N(Cc2ccc(C(F)(F)F)cc2)C(=O)c2ccccc2S3)c1OC	inactive	–
O=C(COc1ccc(Cl)cc1)N(Cc1ccco1)Cc1ccco1	inactive	–
OC(COCC1COc2ccccc2O1)CN1CCN(c2ccc(F)cc2)CC1 (stereo not drawn)	inactive	–
COc1ccc(CN2CN(C(C)C)CSC2=S)cc1	inactive	–
Cn1nc(-c2ccccc2)c(-c2ccccc2)c(C(=O)Nc2ccc(S(N)(=O)=O)cc2)c1=O	inactive	–
CC1CCCCN1Cc1c(O)ccc2c(=O)c(-c3cccc(Cl)c3)c(C(F)(F)F)oc12 (stereo not drawn)	inactive	–
Cc1cc2ncn(CCCCOc3ccccc3)c2cc1C	inactive	–
COc1ccc(S(=O)(=O)N2CCOCC2)c(C)c1C	inactive	–

SMILES	Potency	growth rescue (activation)
COc1cccc(C(O)c2nc3ccccc3n2C)c1 (stereo not drawn)	inactive	–
COc1c(Cl)cc(Cl)cc1C(=O)Nc1cccc2cccnc12	inactive	–
Cn1cc(S(=O)(=O)NC(c2ccccc2)c2ccccc2)c(=O)n(C)c1=O	inactive	–
Nc1nc(NCC2CCCO2)nc(Nc2ccccc2F)c1[N+](=O)[O-] (stereo not drawn)	inactive	–
COc1ccc(CC(=O)Nc2nnc3n2CCS3)cc1OC	inactive	–
CC(Cc1cccs1)NC(=O)c1cccc(Cl)c1 (stereo not drawn)	–	-15.2% [at 0.397 µM]
COC(=O)c1cc2occc2n1Cc1nc(-c2ccc(C)cc2)oc1C	inactive	–
CCCCC(=O)OC1=CN(Cc2ccccc2)S(=O)(=O)c2ccccc21	inactive	–
CCCc1c(C(=O)O)cnn1-c1ccc(Cl)cc1	20 µM (active)	–
COc1cc2nc(NCC(C)c3ccccc3)n3nc(-c4ccccc4)nc3c2cc1OC (stereo not drawn)	inactive	–
CCOC(=O)CN1C(C(=O)c2ccccc2)=C(OC(=O)C(C)(C)C)c2ccccc2S1(=O)=O	inactive	–
Cc1ccc(Cc2c(-c3ccco3)nc3ccc(Cl)cn23)cc1	6.31 µM (active)	–
Cc1ccc(CN2CC(N3CCC(Cc4ccccc4)CC3)CS2(=O)=O)cc1 (stereo not drawn)	inactive	–
COc1cccc(-c2nnc3n(CCc4ccccc4)c(=O)c4ccccc4n23)c1O	inactive	–
Cc1ccc(C)c(N2CCN(c3ccc4cc(S(=O)(=O)N5CCC(C)CC5)ccc4n3)CC2)c1	inactive	–
CC(O)c1nc2ccccc2n1Cc1ccc([N+](=O)[O-])cc1 (stereo not drawn)	inactive	–
CC(C)NC(=O)C1CCC(Cn2c(=O)c3sccc3n(Cc3ccc(F)cc3)c2=O)CC1 (stereo not drawn)	inactive	–
Cc1c(Cl)cccc1NC(=O)C1CCCN(c2ncnc3onc(C)c23)C1 (stereo not drawn)	inactive	–
Cc1ccc(C=O)c([B-](F)(F)F)c1	11.2 µM (active)	–
CC(=O)c1ccc(S(=O)(=O)NCCC(=O)N2CCN(c3ccccn3)CC2)cc1	inactive	–
O=C(c1cc(-c2ccc(O)cc2)on1)N1CCCc2ccccc21	12.6 µM (active)	–
O=c1cnnc(Nc2ccccc2)[nH]1	inactive	–
N#Cc1ccc(C2=CC(=O)C[C@H](c3ccc(Cl)cc3)C2)cc1	17.8 µM (active)	–
CCOC(=O)CSc1nc2ccc(C)cc2n2cnnc12	inactive	–
COc1ccc(-c2cc3nc(C)c(CCC(=O)NC(C)CCc4ccco4)c(C)n3n2)c(OC)c1 (stereo not drawn)	17.8 µM (active)	–

SMILES	Potency	growth rescue (activation)
COc1ccccc1N1CCN(C(CNC(=O)C(=O)NCc2ccc(C)cc2)c2cccnc2)CC1 (stereo not drawn)	inactive	–
Cc1c(C(=O)N2CCCC2)oc2c1-c1nn(CC(=O)NCc3ccc(OC(C)C)cc3)cc1CC2	20 µM (active)	–
COc1ccccc1CNC(=O)C(=O)NCC(c1ccco1)S(=O)(=O)c1ccc(F)cc1 (stereo not drawn)	inactive	–
O=C1CN(C(=O)Nc2ccccc2C(F)(F)F)C(c2ccccc2)c2c(sc3c2CCCC3)N1 (stereo not drawn)	inactive	–
COc1cc(C(=O)NCCS(=O)(=O)N2CCN(c3ccccc3)CC2)cc(OC)c1OC	inactive	–
Cc1cccc(C(=O)Nc2ccc(-c3nc4ncccc4o3)cc2C)c1	inactive	–
CCCCOc1ccc(CN2C(=O)C(=O)c3cc(Br)cc(C)c32)cc1OC	inactive	–
COc1cccc(C(=O)Oc2cc(C)[nH]c(=O)c2[N+](=O)[O-])c1	inactive	–
CN(c1ccccc1)S(=O)(=O)c1cc(C(=O)OCC(=O)N2CCN(C(=O)c3ccco3)CC2)ccc1Cl	inactive	–
COc1ccccc1CNCc1ccc(C(=O)O)s1	inactive	–
COc1ccccc1N1CCN(c2ncnc3sc(C)c(-c4ccccc4)c23)CC1	17.8 µM (active)	–
Cc1ccc(SCC(=O)Nc2ccc3oc(-c4ccccc4C)nc3c2)cc1	inactive	–
O=C(Cn1nc(Cc2cccnc2)c2ccccc2c1=O)N1CCN(c2ccccc2F)CC1	inactive	–
Cc1c(CNC(C)c2ccccc2)c(C(=O)O)c(C)n1Cc1c(F)cccc1Cl (stereo not drawn)	inactive	–
COc1ccc(NC(C)=O)cc1NC(=O)CN1CCN(c2ccc(F)cc2)CC1	inactive	–
CC(c1ccco1)N(C(=O)Nc1ccccc1)C1CCCCC1 (stereo not drawn)	inactive	–
Cc1nc2ccccc2c(-c2ccccc2)c1C(=O)c1ccccc1	22.4 µM (active)	–
COc1cc(C(=O)N2CCC(c3ccncc3)CC2)cc(OC)c1OC	–	-21.7% [at 9.22 µM]
Cc1ccccc1NC(=O)CSC(=O)c1ccccc1	14.1 µM (active)	–
O=C(Cn1c(=O)n(Cc2ccccc2)c(=O)c2sc3ccccc3c21)Nc1ccccc1F	inactive	–
CCn1cc(C(=O)NCc2ccc(C)cc2)c(=O)c2cc(S(=O)(=O)N3CCc4ccccc4C3)ccc21	inactive	–
COc1cc(OC)cc(C(=O)Nc2cc3nn(-c4ccccc4)nc3cc2Cl)c1	inactive	–
CN(c1ccccc1)S(=O)(=O)c1cc(C(=O)Nc2nc3ccccc3[nH]2)ccc1Cl	15.8 µM (active)	–
